Screens deposited in PubChem by National Center for Advancing Translational Sciences (NCATS).
This is a sample that favours compounds with a hit; in the whole collection about 21% have one here.
Pf growth 48h – inhibits P. falciparum growth in the first generation, 48 h | P. falciparum luciferase growth in erythrocytes, 48 h | Potency, µM (series often up to 28.7 µM), for the others: at the top dose activity change, negative = inhibition, usual class: inhibitors | hit rate 5.9% among 310,000 | AID 504832; further: potency means the concentration at half of the fitted maximal effect; on the % scale 0 is the no-effect control and ±100 the full control effect
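Read-out is firefly luciferase luminescence from an integrated reporter in P. falciparum, so falling signal marks reduced parasite growth. Infected erythrocytes were at 2% hematocrit and 0.1% parasitemia (final) in Albumax-supplemented RPMI 1640.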
CHX counter – counter-screen hit for Shiga toxin inhibitors, cycloheximide | cell reporter, cycloheximide protein synthesis inhibition counterscreen | max response, % | hit rate 12% among 300,000 | AID 2314; in the data active means max response mostly above about 13%, no sharp cut-off; inactive means mostly below about 14%; further: read at 38.3 µM for the half of the compounds with a filed dose; 0% is about no effect
Pf growth 96h – inhibits malaria parasite growth, 96 h | AID 504834 | Potency, µM (doses to about 28.7 µM), for the others: at the highest dose activity change, negative = inhibition, actives largely listed as inhibitors | hit rate 6.9% among 320,000 | P. falciparum luciferase reporter growth, 96 h; further: potency means the concentration at half of the fitted maximal effect; on the % scale 0 is the no-effect control and ±100 the full control effect
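P. falciparum expressing integrated firefly luciferase, in erythrocytes at 2% hematocrit, 0.05% parasitemia, incubated with compounds 96 h at 37 C, 5% CO2. Growth inhibition read as loss of luminescence; two-generation exposure targets delayed-death apicoplast inhibitors.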
Shiga toxin inh – blocks Shiga toxin action in Vero cells | Vero cells, Shiga toxin protein synthesis inhibition reporter | inhibition, % at 38.7 µM | hit rate 9.2% among 290,000 | AID 2315; in the data active means inhibition mostly above about 28%, no sharp cut-off; inactive means mostly below about 43%; further: 0% is about no effect
The depositor's hits bear a star; i = inactive; ? = inconclusive; . = no result given. Unless noted, the call rests on the fitted dose curve; in most records, active means well fitted inhibition curve with a large enough effect; inconclusive means small, poorly fitted or top-dose-only effect, or another doubt; inactive means no such curve, though single readings can be large or run the other way.

SMILES	Pf growth 48h	CHX counter	Pf growth 96h	Shiga toxin inh
N#C/C(=C\c1c(N2CCCCC2)nc2ccccn2c1=O)S(=O)(=O)c1ccccc1	-5%	-2	5.2µM*	-13
CC(=O)N1CCc2cc(S(=O)(=O)NCCCN3CCC(C)CC3)ccc21	6%	-1	?	-6
O=C(Nc1ccccc1OC(F)F)c1ccc(Br)o1	25%	6	9%	1
O=C(NCC1CC1)Nc1cccc(C(F)(F)F)c1	-1%	3	-2%	17
CCOc1ccccc1NC(=O)COC(=O)c1c[nH]c2ccccc12	?	.	1%	.
Fc1ccccc1CSCc1nc2ccccc2[nH]1	48%	25*	?	101*
CC(=O)c1cc(C#N)c(SCCC(C)C)nc1C	?	4	?	11
CCOc1ccc(N2CC(C(=O)NCCc3ccc(F)cc3)CC2=O)cc1 (stereo not given)	3%	0	3%	-6
CCc1cc2c(=O)c(-c3nc4ccccc4[nH]3)coc2c(CN2CCCCC2C)c1O (stereo not given)	1.5µM*	-2	0.74µM*	-2
COc1ccc(C2=CC(=O)C=CC2=O)cc1	9.3µM*	9.3*	10µM*	-2
O=C(CNC(=O)C12CC3CC(CC(C3)C1)C2)N/N=C\c1ccccn1	29%	-6	20%	-7
CN(C)S(=O)(=O)c1ccc(C(=O)OCC(=O)Nc2sc3c(c2C#N)CCCCC3)cc1	39%	-4	31%	10
CCCOc1cccc(C2C(C(=O)c3ccco3)=C(O)C(=O)N2CCN(CC)CC)c1 (stereo not given)	-3%	-6	-18%	25
Cc1cccc(CC(=O)c2c[nH]c3ccccc23)c1	-7%	17	-20%	51*
C1CC1Cc1noc(CN2CCN(C3C4CC5CC(C4)CC3C5)CC2)n1 (stereo not given)	20%	-3	13µM*	23
CCOC(=O)c1nn(-c2ccc(C)c(C)c2)c(=O)c(C#N)c1C	7%	-2	21%	.
CC(=O)c1ccc(OCC(C)Oc2ccc(C#N)cc2)cc1 (stereo not given)	5%	10	-22%	-5
O=C(NCC1CCCO1)c1cccc(S(=O)(=O)N2CCOCC2)c1 (stereo not given)	9%	1	?	-4
O=C(Cn1c(=O)sc2ccccc21)NCc1ccccn1	27%	18*	?	54*
CC(C)Sc1nc(N)c2c3c(sc2n1)CN(C)CC3	1µM*	16*	.	21
CC(=O)Nc1cccc(C(=O)OC(C)C(=O)N2CCc3ccccc32)c1 (stereo not given)	-5%	.	6%	.
CCOc1ccc2nc(NC3=NC(c4ccc(OC)cc4)CC(=O)N3)nc(C)c2c1 (stereo not given)	?	-1	10µM*	-16
Cc1ccc(C(=O)N(C)CC(=O)Nc2ccc(Cl)c(C(F)(F)F)c2)cc1S(=O)(=O)N1CCCCC1	9.3µM*	.	?	.
CN1C(C(=O)c2ccccc2)=C(N)c2ccccc2S1(=O)=O	16%	-3	31%	-3
O=C(CCN1CCCCC1=O)NC1CCCN(Cc2ccc(Cl)cc2)C1 (stereo not given)	-11%	2	?	-10
SMILES	Pf growth 48h	CHX counter	Pf growth 96h	Shiga toxin inh
CS(=O)(=O)Cc1ccc(C(=O)NC2CCCc3ccccc32)cc1 (stereo not given)	28%	-2	34%	-6
CC(C)N1CC=C(c2c[nH]c3ccccc23)CC1	1µM*	2	?	9
Cc1ccc(S(=O)(=O)N2CCCCC2)cc1C(=O)N(C)CC(=O)Nc1ccc(Cl)c(C(F)(F)F)c1	?	0	?	-6
COc1ccc(OC)c(-n2c(SCC(=O)N3CCc4ccccc43)nc3c(c2=O)SCC3)c1	?	-2	2.3µM*	-5
COc1cccc(CCNC(=O)c2ccc(OC)c(OC3CCN(C(C)C)CC3)c2)c1	-7%	1	15%	20
COc1ccc(CCN(CC(=O)NCc2ccc(F)cc2)C(=O)c2snc(C(N)=O)c2N)cc1OC	-15%	-3	18%	-4
CC(=O)OCC(=O)[C@@]1(O)CC[C@H]2[C@@H]3C[C@H](C)C4=CC(=O)C=C[C@]4(C)[C@H]3[C@@H](O)C[C@@]21C	0%	1	22%	-6
O=C(CSc1nc(=O)n(CCN2CCOCC2)c2c1CCC2)Nc1ccc(OC(F)(F)F)cc1	10µM*	.	-32%	.
Fc1ccc(-n2nnc(-c3ccccc3Br)n2)cc1	3%	3	?	-2
CCN(CC)CC(O)COc1ccccc1C(=O)CCc1ccccc1 (stereo not given)	1.5µM*	-5	.	-21
COc1cc(C(=O)Nc2cccc(-c3cn4cccnc4n3)c2)cc(OC)c1OC	?	3	?	14
COc1cccc(Nc2nc(-c3sc(C)nc3C)cs2)c1	32%	42*	-2%	62*
Cc1ccn(-c2n[nH]c(C)c2[N+](=O)[O-])n1	6%	-2	33%	7
Cc1nc(NC(=S)NC(=O)c2cccs2)ccc1Br	-3%	31*	?	32*
O=C(N/N=C/c1cccc2nccnc12)c1ccncc1	0%	2	0%	-12
CCn1c(=O)c(C(=O)NNS(=O)(=O)c2ccc(Br)cc2)c(O)c2ccccc21	-2%	7	5%	14
CN(C)S(=O)(=O)c1cccc(NC(=O)c2ccc3nccnc3c2)c1	23%	20*	-10%	44
CCOc1ccc(CN2CCN(CCCc3ccccc3)CC2CCO)cc1 (stereo not given)	-1%	-2	3%	-6
CC(=O)Nc1ccc(S(=O)(=O)Oc2cccc(N3C(=O)C4CC=CCC4C3=O)c2)cc1 (stereo not given)	.	-3	2.3µM*	18
COc1ccc(N2C(=O)NC(=O)/C(=C\c3ccccc3[N+](=O)[O-])C2=O)cc1	10%	1	17%	-7
CCOC(=O)C1(Cc2cccc(OC)c2)CCN(Cc2ccc(C)s2)CC1	?	-1	?	-8
Cc1ccc(-c2cn(CCC(=O)O)c(-c3ccc(Cl)nc3)n2)cc1	31%	.	52%	.
O=[N+]([O-])c1ccc(C[n+]2ccc(Cc3ccccc3)cc2)cc1	3.7µM*	6	35%	-11
COc1cccc(C2C3=C(N=c4s/c(=C\c5ccc(O)cc5)c(=O)n42)c2ccccc2CC3)c1OC (stereo not given)	?	-1	13µM*	-10
O=C(Nc1ccc2c(c1)CCCN2C(=O)c1ccco1)c1cc([N+](=O)[O-])ccc1Cl	15µM*	.	?	.
O=C(Nc1cccc(-c2cn3ccccc3n2)c1)c1cc2ccccc2oc1=O	-12%	59*	0%	71*
O=C(Nc1cccc2ccccc12)c1ccccc1Cl	17%	6	-3%	5
